In PubChem BioAssay AID624354 (Sanford-Burnham Center for Chemical Genomics, 2012) one finds inhibition (viability loss, TRAIL sensitization) data, which are given here for 56 molecules.

Screen size: about 360,000 compounds; about 3,800 (1.1%) were called active. The full list was thinned out, with actives kept by preference. A number with no mark means an inactive call.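 The calls were made as follows: active = compounds causing at least 50% loss of cell viability in the single-dose screen, relative to plate controls; inactive = the rest.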

This assay can be described thus: TRAIL-exposed caspase-8 expressing cell killing – NB7+C8 cells, ATPlite luminescence, TRAIL sensitizer project, primary screen (AID 624354). The conditions noted are these: at 10 µM, stronger effect = higher value. In general terms: In ATP-based viability assays light output follows the ATP content of the culture.
For `CC(=O)c1ccc(S(=O)(=O)NC2CC(=O)N(c3ccc4c(c3)OCCO4)C2)cc1` (stereo unspecified), the inhibition (viability loss, TRAIL sensitization) is 2.78%.

Take `COc1ccccc1-n1nnnc1S(=O)(=O)Cc1ccc(Cl)cc1`: the inhibition (viability loss, TRAIL sensitization) was 9%.

Regarding `C=CCOc1ccc(/C=C2\SC(=S)N(CCC(=O)O)C2=O)cc1`, the inhibition (viability loss, TRAIL sensitization) was 56.9% (active).

Consider `C=CCn1c(C)cc(C2=NNC(=NCC)SC2)c1C`, for which the inhibition (viability loss, TRAIL sensitization) was 92.8% (active).

In the case of `O=[N+]([O-])c1cc(Br)c(O)c(/C=N/Nc2nc3ccccc3s2)c1`, the inhibition (viability loss, TRAIL sensitization) was 51.2% (active).

As for `O=C(N/N=C/C=C/c1ccco1)c1cccs1`, the inhibition (viability loss, TRAIL sensitization) was -0.972%.

In the case of `CC(C)C[C@@H](COc1ccccc1)N1CCN(CC(C)C)CCC1=O`, the inhibition (viability loss, TRAIL sensitization) was -6.68%.

`CCOc1ccc(-c2ccc(SCC(=O)N3CCOCC3)nn2)cc1`: the inhibition (viability loss, TRAIL sensitization) was 50.6% (active).

As for `CN(CCO)c1ccc(/C=N/Nc2nncc3ccccc23)cc1`, the inhibition (viability loss, TRAIL sensitization) is 95.3% (active).

On to `Cc1occc1C(=O)N/N=C/c1ccc(-c2cccc([N+](=O)[O-])c2)o1`, for which the inhibition (viability loss, TRAIL sensitization) was -8.06%.

Regarding `COCc1cc(=O)oc2cc(NS(=O)(=O)c3ccc(C)cc3)ccc12`, the inhibition (viability loss, TRAIL sensitization) was 2.58%.

Consider `O=C(CN1CCN(C/C=C/c2ccccc2)CC1)Nc1ccc(F)cc1F`, for which the inhibition (viability loss, TRAIL sensitization) is 8.21%.

`CCCCc1nc(NCc2ccccc2)c(C#N)c2c1CCCC2`: the inhibition (viability loss, TRAIL sensitization) is 4.11%.

`Cc1ccc(C(=O)N/C(=C/c2ccco2)C(=O)NCCc2c[nH]c3ccccc23)cc1C`: the inhibition (viability loss, TRAIL sensitization) was -2.25%.

`CN(C)CCNC(=O)c1cccc(-c2cnc3c(NC=O)cc(-c4cccc(C(F)(F)F)c4)cn23)c1`: the inhibition (viability loss, TRAIL sensitization) is 59.1% (active).

As for `C=CCn1cc(Cl)cc(C(=O)Nc2ccccc2)c1=O`, the inhibition (viability loss, TRAIL sensitization) was 6.15%.

As for `CCCOc1ccc(Cc2c(Cl)nc(SC)nc2NC)cc1`, the inhibition (viability loss, TRAIL sensitization) was 31.2%.

For the molecule `COCCn1c(SCC(=O)Nc2nc(C)cs2)nnc1C(C)C`, the inhibition (viability loss, TRAIL sensitization) is -5.23%.

For `Cc1ccc(NC(=O)CCCNC(=O)c2ccc(Cl)cc2)cc1S(=O)(=O)N1CCOCC1`, the inhibition (viability loss, TRAIL sensitization) is 3.06%.

`CCCCN(CC)C(=O)CN(C)S(=O)(=O)c1cccc2nsnc12`: the inhibition (viability loss, TRAIL sensitization) was 4.95%.

Take `C=CCc1c(C)nc2cc(-c3ccccc3)[nH]n2c1=O`: the inhibition (viability loss, TRAIL sensitization) was 30.8%.

`COc1cc(/C=C2\Oc3ccc(C#Cc4ccc(O)cc4)cc3C2=O)cc(OC)c1`: the inhibition (viability loss, TRAIL sensitization) was 64.7% (active).

For `N#Cc1c(-c2cccs2)nc(SCC(=O)c2ccc(Br)cc2)[nH]c1=O`, the inhibition (viability loss, TRAIL sensitization) was -12.9%.

For `COc1ccccc1N1CCN(S(=O)(=O)c2ccc3c(c2)NC(=O)CS3)CC1`, the inhibition (viability loss, TRAIL sensitization) was 8.43%.

For the molecule `O=C(CN1C(=O)NC(Cc2ccccc2)(Cc2ccccc2)C1=O)NCC1CCCCC1`, the inhibition (viability loss, TRAIL sensitization) is -33.8%.

With `Cc1ccc(S(=O)(=O)N(CC(=O)Nc2cccc([N+](=O)[O-])c2)Cc2ccc(Cl)cc2)cc1`, the inhibition (viability loss, TRAIL sensitization) was 4.71%.

As to `COC(=O)c1sc(NC(=O)COC(=O)C2CCC2)c(C(=O)OC)c1C`, the inhibition (viability loss, TRAIL sensitization) is -0.357%.

On to `C[C@H]1[C@H]2c3nc4ccccc4n3C[C@H]1ON2C1CCCCC1`, for which the inhibition (viability loss, TRAIL sensitization) was -6.24%.

Take `O=C(Nc1cccc2cccnc12)c1ccc2sc([C@H]3C[C@H](O)[C@@H](CO)O3)nc2c1`: the inhibition (viability loss, TRAIL sensitization) was 7.21%.

Turning to `COc1ccc(Cl)cc1NC(=O)CN(C)C(=O)c1cn(-c2ccccc2)nc1-c1cccs1`, the inhibition (viability loss, TRAIL sensitization) is 21.4%.

`CN1C(=O)c2ccccc2C(C(=O)NCCCN2CCCC2)C1c1c[nH]c2ccccc12` (stereo unspecified): the inhibition (viability loss, TRAIL sensitization) is 61.6% (active).

Take `CCOC(=O)c1c(NC(=O)c2ccc(S(=O)(=O)N(C)CC3CCCO3)cc2)sc2c1CC(C)(C)NC2(C)C` (stereo unspecified): the inhibition (viability loss, TRAIL sensitization) is 26.5%.

As to `Cc1nc(-c2ccc(NC(=O)c3cccs3)cc2)cs1`, the inhibition (viability loss, TRAIL sensitization) is 81% (active).

Regarding `C/C(=N\NC(=O)COc1ccc(C)cc1[N+](=O)[O-])c1ccc2c(c1)OCCO2`, the inhibition (viability loss, TRAIL sensitization) is -2.67%.

In the case of `Cc1nc2cc(NCc3cccs3)ccc2n1C`, the inhibition (viability loss, TRAIL sensitization) is 2.96%.

As to `Cc1ccccc1OCC(=O)Nc1nc(C)c(C(=O)N(C)C)s1`, the inhibition (viability loss, TRAIL sensitization) was 3.67%.

Consider `O=C(NCc1ccccc1)C(c1ccc(F)cc1)N1CCN(C(=O)C2CCCO2)CC1` (stereo unspecified), for which the inhibition (viability loss, TRAIL sensitization) was 3.33%.

For the molecule `OCC1(Cc2ccccc2C(F)(F)F)CCN(Cc2cccc3cnccc23)CC1`, the inhibition (viability loss, TRAIL sensitization) was 2.15%.

Turning to `CCOC(=O)C1=C(O)/C(=C/c2cc(C)n(-c3ccccc3)c2C)N=C1C`, the inhibition (viability loss, TRAIL sensitization) was -20.2%.

With `CC(=O)CSc1nnc(CSc2ncccn2)n1C1CCCCC1`, the inhibition (viability loss, TRAIL sensitization) is -3.63%.

`CC(=O)Nc1ccc(C(=O)N(C2=NC(C)CS2)c2ccc(Cl)cc2)cc1` (stereo unspecified): the inhibition (viability loss, TRAIL sensitization) was 0.911%.

`CC(C)CCN1CCN(Cc2cn[nH]c2C2CCCCC2)CC1CCO` (stereo unspecified): the inhibition (viability loss, TRAIL sensitization) is 5.07%.

In the case of `CCOC(=O)c1sc(NC(=O)CSc2nc(O)c(Cc3ccccc3)c(=O)[nH]2)nc1C`, the inhibition (viability loss, TRAIL sensitization) was -1.62%.

With `COc1ccc(NC(=O)c2ccc(C#CC(C)(C)O)cc2)cc1`, the inhibition (viability loss, TRAIL sensitization) was 0.194%.

With `O=C1NC[C@H](Cc2ccc(O)cc2)N(C[C@@H]2CCCN2C[C@H](Cc2ccccc2)N2C[C@H](Cc3ccccc3)N(CC3CCCCC3)C(=O)C2=O)C1=O`, the inhibition (viability loss, TRAIL sensitization) was -7.58%.

Consider `S=c1[nH]nc(/C=C/c2ccccc2)o1`, for which the inhibition (viability loss, TRAIL sensitization) is 0.666%.

As to `Cc1nc2nc[nH]n2c(=O)c1NC(=O)c1cccc(OCC(C)C)c1`, the inhibition (viability loss, TRAIL sensitization) was -7.44%.

In the case of `COc1cccc2c1C(=O)c1c(O)c3c(c(O)c1C2=O)CC(O)(C(C)=NNC(=O)c1ccc(Cl)c(Cl)c1)CC3OC1CC(N)C(O)C(C)O1` (stereo unspecified), the inhibition (viability loss, TRAIL sensitization) was 55.5% (active).

As for `CN(C)C(=O)CCc1ccc2c3c([nH]c2c1)[C@]1(CCc2ccccc2)[C@@H](C(=O)N2CCCCC2)C[C@H](CC(=O)NCCC2=CCCCC2)C(=O)N1CC3`, the inhibition (viability loss, TRAIL sensitization) was 13.2%.

For the molecule `COc1ccc(N2CCN(C(CNS(=O)(=O)c3ccc(C)cc3)c3ccccc3)CC2)cc1` (stereo unspecified), the inhibition (viability loss, TRAIL sensitization) was -6.83%.

On to `Cc1c(Cl)c([N+](=O)[O-])nn1CC(=O)NCCCN1CCOCC1`, for which the inhibition (viability loss, TRAIL sensitization) is 27.8%.

As to `O=C(Oc1ccc(-c2nc(-c3ccccn3)no2)cc1)c1ccccc1`, the inhibition (viability loss, TRAIL sensitization) was 72% (active).

In the case of `COc1cc(NC(=O)c2[nH]cnc2C(N)=O)cc(C(=O)Nc2cccc(C(F)(F)F)c2)c1`, the inhibition (viability loss, TRAIL sensitization) was 86% (active).

On to `O=C(NCc1cccnc1)c1ccccc1NC(=O)c1c(F)cccc1F`, for which the inhibition (viability loss, TRAIL sensitization) is -13.9%.

In the case of `O=C(COC(=O)c1ccco1)Nc1ccc(Cl)cn1`, the inhibition (viability loss, TRAIL sensitization) was -1.44%.

Take `CCOc1ccc(C(CCc2ccccc2)NC(=O)c2ccc(OC)c(OC)c2)cc1OCC` (stereo unspecified): the inhibition (viability loss, TRAIL sensitization) is 30.5%.
